Experimental data taken from PubChem BioAssay (Tox21).
Inconclusive results are not listed. Calls of active or inactive are those of the source. Unless noted, calls follow the shape of the full dose curve.

What was measured:
[1] = biological target: Peroxisome proliferator-activated receptor delta (Homo sapiens) (UniProt Q03181); test: qHTS assay to identify small molecule agonists of the peroxisome proliferator-activated receptor delta (PPARd) signaling pathway (AID 743212)
In short: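 GeneBLAzer PPARd UAS-bla HEK293H cells (beta-lactamase reporter under UAS control), plated and rested 5 h at 37 C, then exposed to compounds in DMSO at 37 C; LiveBLAzer B/G FRET substrate added, 2 h room temperature, fluorescence read.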

[2] = qHTS assay to identify small molecule antagonists of the farnesoid-X-receptor (FXR) signaling pathway - cell viability counter screen (AID 743221; active = well fitted cell-killing curve with a large enough effect in the repeat runs, not every such curve was filed as active; also: nearly all actives have a fitted effect of over 50% in size)
In short: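 CellTiter-Glo, 30 min RT, luminescence; same wells as the LiveBLAzer FRET read. Cells: FXR-UAS-bla HEK 293T. Treatment: compound with chenodeoxycholic acid 50 uM final, 16 h at 37 C.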

[3] = biological target: Vitamin D3 receptor (Homo sapiens) (UniProt P11473); test: qHTS assay to identify small molecule agonists of the vitamin D receptor (VDR) signaling pathway (AID 743222)
Vitamin D3 receptor (Homo sapiens), sequence (P11473 whole entry, looked up): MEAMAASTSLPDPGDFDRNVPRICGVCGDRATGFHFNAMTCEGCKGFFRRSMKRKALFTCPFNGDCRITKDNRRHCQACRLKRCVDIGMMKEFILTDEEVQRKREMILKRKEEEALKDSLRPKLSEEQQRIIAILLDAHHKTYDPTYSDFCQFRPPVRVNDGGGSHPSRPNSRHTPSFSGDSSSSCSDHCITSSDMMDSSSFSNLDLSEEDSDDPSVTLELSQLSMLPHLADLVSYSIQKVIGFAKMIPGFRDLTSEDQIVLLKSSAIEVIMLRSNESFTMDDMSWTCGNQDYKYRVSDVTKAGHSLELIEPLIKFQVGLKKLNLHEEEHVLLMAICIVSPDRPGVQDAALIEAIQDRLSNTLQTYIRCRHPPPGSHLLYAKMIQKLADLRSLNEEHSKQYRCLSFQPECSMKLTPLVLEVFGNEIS
In short: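 Agonist activity measured in VDR-bla reporter cells. Exposure 16 h, 37C, 5% CO2; detection by B/G FRET substrate, 2 h RT.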

[4] = qHTS assay to identify small molecule agonists of the vitamin D receptor (VDR) signaling pathway - cell viability counter screen (AID 743224; active = well fitted curve in the direction sought with a large enough effect in the repeat runs; an effect the other way counts as inactive or inconclusive; also: nearly all actives have a fitted effect of over 50% in size; also: potency is read from the fitted curve at half-maximal effect)
In short: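 VDR-bla cell line, quantitative HTS format; 16 h compound incubation (37C, 5% CO2); ATP-based CellTiter-Glo luminescence measured in the reporter assay wells.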

[5] = qHTS assay to identify small molecule agonists of the NFkB signaling pathway - cell viability counter screen (AID 1159515); also: series mostly up to about 61 µM; nearly all actives have a fitted effect of over 55% in size
In short: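 Viability in NFkB-bla ME-180 cells was measured by CellTiter-Glo luminescence, 30 min room temperature, in wells already treated 5 hr with compounds and read for reporter FRET.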

[6] = qHTS assay to identify small molecule agonists of the endoplasmic reticulum stress response signaling pathway (AID 1159516; active = well fitted activation curve with a large enough effect in the signal ratio in the repeat runs, not every such curve was filed as active; the % refers to the signal ratio)
In short: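 ER stress element reporter (bla) in HeLa. 1,500 cells/well, overnight attachment; 5 hr compound; 2 hr RT substrate; dual-emission fluorescence.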

[7] = qHTS assay to identify small molecule agonists of the endoplasmic reticulum stress response signaling pathway - cell viability counter screen (AID 1159517);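 also: HeLa cells carrying an ER stress response element beta-lactamase reporter; series mostly up to about 61 µM; nearly all actives have a fitted effect of over 50% in size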
In short: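 Luminescence readout: CellTiter-Glo, 30 min RT, same wells as the ESRE-bla reporter read. HeLa ESRE-bla, 1,500 cells/well, o/n 37 C; cpd 5 hr 37 C/5% CO2.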

[8] = qHTS assay to identify small molecule agonists of the AP-1 signaling pathway - cell viability counter screen (AID 1159525); also: nearly all actives have a fitted effect of over 55% in size
In short: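 ME-180 AP-1-bla, 2500 cells/well, Opti-MEM + 0.5% dialyzed FBS; overnight 37 °C; cpd 15-pt titration, 5 h 37 °C; CellTiter-Glo 30 min RT; luminescence read; normalised to TOAB and DMSO controls.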

[9] = qHTS assay to identify small molecule agonists of the peroxisome proliferator-activated receptor delta (PPARd) signaling pathway - cell viability counter screen (AID 743211; active = well fitted curve in the direction sought with a large enough effect in the repeat runs; an effect the other way counts as inactive or inconclusive; also: nearly all actives have a fitted effect of over 55% in size; also: potency is read from the fitted curve at half-maximal effect)
In short: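 Multiplexed format: after the 2 h room-temperature LiveBLAzer B/G FRET step, CellTiter-Glo was added to the same wells. Luminescence after 30 min gave cell viability; compound exposure was 17 h at 37C.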

[10] = biological target: Bile acid receptor (Homo sapiens) (UniProt Q96RI1); test: qHTS assay to identify small molecule antagonists of the farnesoid-X-receptor (FXR) signaling pathway (AID 743217; active = well fitted inhibition curve with a large enough effect in the signal ratio in the repeat runs, not every such curve was filed as active; the % refers to the signal ratio)
Bile acid receptor (Homo sapiens), sequence (Q96RI1 whole entry, looked up): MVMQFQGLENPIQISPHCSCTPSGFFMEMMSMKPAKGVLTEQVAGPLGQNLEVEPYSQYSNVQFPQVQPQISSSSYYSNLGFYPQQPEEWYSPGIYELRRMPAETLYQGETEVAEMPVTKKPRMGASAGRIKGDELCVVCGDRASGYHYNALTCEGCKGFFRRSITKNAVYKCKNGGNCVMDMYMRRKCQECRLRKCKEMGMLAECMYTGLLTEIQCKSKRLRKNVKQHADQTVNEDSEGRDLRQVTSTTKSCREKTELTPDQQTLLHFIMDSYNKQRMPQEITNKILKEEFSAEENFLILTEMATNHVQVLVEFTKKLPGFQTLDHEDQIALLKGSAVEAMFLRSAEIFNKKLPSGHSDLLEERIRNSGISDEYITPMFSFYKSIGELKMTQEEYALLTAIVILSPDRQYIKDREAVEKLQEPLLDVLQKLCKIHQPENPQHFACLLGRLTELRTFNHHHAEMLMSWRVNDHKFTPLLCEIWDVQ
In short: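 Beta-lactamase reporter under UAS control in HEK 293T cells; compound exposure 16 h at 37 °C in the presence of chenodeoxycholic acid (50 uM final); signal from B/G FRET substrate after 2 h at room temperature.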

[11] = biological target: Bile acid receptor (Homo sapiens) (UniProt Q96RI1); test: qHTS assay to identify small molecule agonists of the farnesoid-X-receptor (FXR) signaling pathway (AID 743220; active = well fitted activation curve with a large enough effect in the signal ratio in the repeat runs, not every such curve was filed as active; the % refers to the signal ratio)
In short: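 Beta-lactamase reporter under UAS control in GeneBLAzer FXR HEK 293T cells (5000/well) measured with LiveBLAzer FRET substrate after 2 h at room temperature. Compound exposure lasted 16 h at 37C.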

[12] = qHTS assay to identify small molecule antagonists of the vitamin D receptor (VDR) signaling pathway - cell viability counter screen (AID 743225; active = well fitted curve in the direction sought with a large enough effect in the repeat runs; an effect the other way counts as inactive or inconclusive; also: nearly all actives have a fitted effect of over 50% in size)
In short: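 Cytotoxicity toward the VDR-bla HEK 293T line was scored by ATP-based CellTiter-Glo luminescence, read in the wells already used for the beta-lactamase readout after 16 h compound treatment under 3 nM 1-alpha,25-dihydroxyvitamin D3 stimulation.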

[13] = qHTS assay to identify small molecule antagonists of the retinoid-related orphan receptor gamma (ROR-gamma) signaling pathway - cell viability counter screen (AID 1159520; active = well fitted curve in the direction sought with a large enough effect in the repeat runs; an effect the other way counts as inactive or inconclusive; also: nearly all actives have a fitted effect of over 50% in size)
In short: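 Tet-on ROR gamma CHO cells (1,000/well) were plated 4 hr, given compounds in DMSO for 2 hr at 37 C, then induced with 1 uM final doxycycline for 16 hr. Viability was read as ATP by CellTiter-Glo luminescence after 30 min.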

[14] = biological target: Peroxisome proliferator-activated receptor delta (Homo sapiens) (UniProt Q03181); test: qHTS assay to identify small molecule antagonists of the peroxisome proliferator-activated receptor delta (PPARd) signaling pathway (AID 743215; active = well fitted inhibition curve with a large enough effect in the signal ratio in the repeat runs, not every such curve was filed as active; the % refers to the signal ratio;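 also: cells stimulated with agonist L165041 at 300 nM final during compound exposure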; also: potency is read from the fitted curve at half-maximal effect)
In short: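 Antagonist-mode beta-lactamase reporter screen: HEK293H cells with UAS-bla under PPARd control, stimulated by 300 nM L165041 (final) alongside test compound for 17 h at 37 C, then FRET fluorescence after 2 h substrate incubation.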

[15] = qHTS assay to identify small molecule agonists of the AP-1 signaling pathway (AID 1159526)
[16] = qHTS assay to identify small molecule antagonists of the peroxisome proliferator-activated receptor delta (PPARd) signaling pathway - cell viability counter screen (AID 743213; active = well fitted curve in the direction sought with a large enough effect in the repeat runs; an effect the other way counts as inactive or inconclusive; also: nearly all actives have a fitted effect of over 50% in size; also: potency is read from the fitted curve at half-maximal effect)
In short: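 CellTiter-Glo was added to PPARd-bla HEK293H wells following 17 h compound treatment in the presence of 300 nM L165041. Luminescence was recorded after 30 min at room temperature.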

[17] = biological target: Retinoic acid receptor RXR-alpha (Homo sapiens) (UniProt P19793); test: qHTS assay to identify small molecule agonists of the RXR signaling pathway (AID 1159527); also: nearly all actives have a fitted effect of over 35% in size
Retinoic acid receptor RXR-alpha (Homo sapiens), sequence (P19793 whole entry, looked up): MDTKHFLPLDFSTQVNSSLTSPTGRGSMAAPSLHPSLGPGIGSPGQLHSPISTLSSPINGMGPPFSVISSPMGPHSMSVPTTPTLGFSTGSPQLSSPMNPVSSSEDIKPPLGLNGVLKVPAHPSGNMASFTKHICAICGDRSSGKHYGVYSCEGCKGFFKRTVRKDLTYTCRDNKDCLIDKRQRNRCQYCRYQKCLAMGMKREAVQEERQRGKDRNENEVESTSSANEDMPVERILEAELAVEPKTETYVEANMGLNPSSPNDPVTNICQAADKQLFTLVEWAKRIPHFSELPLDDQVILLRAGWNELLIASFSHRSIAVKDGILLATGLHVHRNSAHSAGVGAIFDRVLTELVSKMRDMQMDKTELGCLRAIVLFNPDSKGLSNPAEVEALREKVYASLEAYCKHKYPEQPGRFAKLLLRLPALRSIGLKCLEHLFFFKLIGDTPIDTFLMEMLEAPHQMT
In short: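 Reporter activation is measured as beta-lactamase activity via FRET substrate cleavage (emission 460/530 nm) in HEK 293T cells expressing an RXR-alpha-driven bla construct, following 16 hr compound exposure at 37 C.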

[18] = biological target: Vitamin D3 receptor (Homo sapiens) (UniProt P11473); test: qHTS assay to identify small molecule antagonists of the vitamin D receptor (VDR) signaling pathway (AID 743223; active = well fitted inhibition curve with a large enough effect in the signal ratio in the repeat runs, not every such curve was filed as active; the % refers to the signal ratio)
In short: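 After VDR-bla cells are plated and left 4 h at 37C, DMSO-dissolved compounds and 3 nM (final) calcitriol agonist are added. Incubation continues 16 h at 37C; FRET beta-lactamase substrate then develops 2 h at room temperature.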

[19] = qHTS assay to identify small molecule agonists of the farnesoid-X-receptor (FXR) signaling pathway - cell viability counter screen (AID 743218; active = well fitted curve in the direction sought with a large enough effect in the repeat runs; an effect the other way counts as inactive or inconclusive; also: nearly all actives have a fitted effect of over 45% in size; also: potency is read from the fitted curve at half-maximal effect)
In short: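 In GeneBLAzer FXR-UAS-bla HEK 293T cells, compounds act for 16 h at 37 C. Cell viability is then scored in the reporter wells by CellTiter-Glo, 30 min at RT, luminescence.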

[20] = biological target: Nuclear receptor ROR-gamma (Homo sapiens) (UniProt P51449); test: qHTS assay to identify small molecule antagonists of the retinoid-related orphan receptor gamma (ROR-gamma) signaling pathway (AID 1159521; active = well fitted curve in the direction sought with a large enough effect in the repeat runs; an effect the other way counts as inactive or inconclusive; also: nearly all actives have a fitted effect of over 50% in size; also: potency is read from the fitted curve at half-maximal effect)
In short: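 Readout: ONE-Glo luciferase luminescence, 30 min at room temperature. System: Tet-on RORγ CHO, RORE-LUC. Sequence: compound 2 h, doxycycline 1 uM final, 16 h at 37 C.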

Measured: Potency

Peroxisome proliferator-activated receptor delta (Homo sapiens), sequence (Q03181 whole entry, looked up): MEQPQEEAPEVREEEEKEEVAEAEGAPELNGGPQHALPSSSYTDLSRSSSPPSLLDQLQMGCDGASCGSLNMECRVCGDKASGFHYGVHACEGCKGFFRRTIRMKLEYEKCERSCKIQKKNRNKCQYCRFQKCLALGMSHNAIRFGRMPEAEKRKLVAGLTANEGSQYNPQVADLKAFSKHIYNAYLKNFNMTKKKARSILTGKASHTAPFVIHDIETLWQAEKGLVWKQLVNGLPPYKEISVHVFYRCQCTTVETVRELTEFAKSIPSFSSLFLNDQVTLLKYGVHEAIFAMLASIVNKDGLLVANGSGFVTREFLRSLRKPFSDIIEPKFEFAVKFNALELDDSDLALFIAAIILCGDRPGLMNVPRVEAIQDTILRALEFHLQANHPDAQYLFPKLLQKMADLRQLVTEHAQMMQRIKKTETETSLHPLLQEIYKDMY

CN(C)c1ccc(N)cc1
active: [4] 42.6 µM
inactive: [1] | [2] | [3] | [5] | [6] | [7] | [8]

COP(=S)(OC)Oc1nc(Cl)c(Cl)cc1Cl
inactive: [9] | [10] | [11] | [2] | [4] | [12] | [5] | [6] | [7] | [13] | [8]

CN1CCc2cc(Cl)c(O)cc2[C@H]2c3ccccc3CC[C@@H]21
inactive: [1] | [14] | [11] | [2] | [12] | [5] | [6] | [7] | [13] | [8] | [15]

O.O.O.O.O.O.O.O=S(=O)([O-])[O-].[Co+2]
inactive: [16] | [2] | [4] | [5] | [6] | [7] | [8] | [15] | [17]

c1ccc2nc(N3CCNCC3)ccc2c1
inactive: [18] | [4] | [12] | [5] | [6] | [7] | [13] | [8] | [15]

FC(F)C(F)(F)OCC(Cn1cncn1)c1ccc(Cl)cc1Cl (stereo not given)
inactive: [1] | [19] | [11] | [18] | [5] | [6] | [7] | [8] | [15] | [17]

C[C@]12CC[C@H]3[C@@H](CCC4=CC(=O)CC[C@@H]43)[C@@H]1CC[C@@H]2OC(=O)CCc1ccco1
inactive: [3] | [5] | [6] | [7] | [13] | [8]
active: [16] 29.8 µM | [19] 21.1 µM | [4] 21.1 µM

Cc1c([N+](=O)[O-])cc2c(c1[N+](=O)[O-])C(C)(C)CC2(C)C
not listed: [3] | [4] | [9] | [10] | [15] | [16] | [17] | [20]
inactive: all other assays above

CCCCCON=O
not listed: [7] | [10] | [11] | [19]
inactive: all other assays above

CO/N=C(\C(=O)OC)c1ccccc1CO/N=C(\C)c1cccc(C(F)(F)F)c1
active: [9] 21.9 µM | [16] 21.9 µM | [14] 4.9 µM | [20] 0.77 µM
inactive: [1] | [5] | [6] | [7] | [8] | [15]
